Source: PubChem BioAssay (The Scripps Research Institute Molecular Screening Center)
GBA enhancer – increases beta-glucosidase activity in Gaucher fibroblasts. P04062. L444P Gaucher fibroblasts, 4-MU-glucoside fluorescence, 3 days. activation, % at 10 µM. 0.44% of 30,000 active; in the data active = activation above about 65%;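 also: 0% = vehicle wells and 100% = positive control wells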
Target sequence (P04062 whole entry L483P): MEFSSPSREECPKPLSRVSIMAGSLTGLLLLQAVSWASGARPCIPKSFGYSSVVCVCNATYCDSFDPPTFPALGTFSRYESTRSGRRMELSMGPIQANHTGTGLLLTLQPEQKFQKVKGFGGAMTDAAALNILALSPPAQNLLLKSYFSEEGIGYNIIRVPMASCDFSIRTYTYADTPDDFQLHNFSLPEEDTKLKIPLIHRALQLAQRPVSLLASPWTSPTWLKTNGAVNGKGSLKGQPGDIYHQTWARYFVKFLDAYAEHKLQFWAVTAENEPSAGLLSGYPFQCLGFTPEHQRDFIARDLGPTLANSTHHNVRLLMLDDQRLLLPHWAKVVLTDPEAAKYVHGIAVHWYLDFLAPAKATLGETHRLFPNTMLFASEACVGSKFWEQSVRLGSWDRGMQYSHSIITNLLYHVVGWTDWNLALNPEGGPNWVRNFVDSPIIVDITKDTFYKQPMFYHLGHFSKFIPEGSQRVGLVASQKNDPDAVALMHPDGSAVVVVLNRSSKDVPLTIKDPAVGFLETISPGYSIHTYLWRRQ
Numbers without * were called inactive. Shown is part of a subset that was picked to be rich in hits.

SMILES	GBA enhancer
COc1cccc(NC(=O)C2C3C=CC4(O3)C2C(=O)N(C2CC2)C4C(=O)NC2CCCCC2C)c1 (centres undefined)	-10.0
COCCn1c(SCC(=O)c2ccc(F)cc2)nnc1C(C)C	-37.1
Cc1cc(-c2nnc(SCc3cccnc3)o2)no1	86.1*
CCCCOc1ccc(-c2nnn(CC(=O)Nc3ncc(CC(=O)OCC)s3)n2)cc1	-1.1
Cc1ccc(/C=C/C2=Cc3c(sc(NC(=O)CSc4n[nH]c(N)n4)c3C#N)C(C)(C)C2)o1	-15.6
COCCNC(=O)CN(C(=O)CCC(=O)Nc1nccs1)c1ccccc1OC	-8.2
COCCN1C(=O)C(=O)/C(=C(/O)c2cccc(S(=O)(=O)N(C)C)c2)C12C(=O)N(C)c1ccccc12 (centres undefined)	-14.3
FC(F)(F)c1cc(-c2ccco2)nc(NCc2ccco2)n1	5.6
O=C(CSc1nnc(-c2cccs2)n1CC1CCCO1)c1cc2ccccc2o1 (centres undefined)	-15.7
Cc1cc(/N=C/C=C2\N(C)c3ccccc3C2(C)C)n(CCC#N)n1	-3.6
Cc1ccccc1OCC(=O)N(Cc1cccs1)C1CCS(=O)(=O)C1 (centres undefined)	146.7*
Cc1ccc2c(c1)[C@H]1OCC[C@H]1[C@@H](c1ccncc1)N2	72.0*
O=C(CN1C(=O)c2ccccc2S1(=O)=O)NCCSC1CCCCC1	811.6*
Nc1nc(-c2ccc(Cl)cc2)nn1C(=O)c1cccnc1	15.2
O=C(Nc1ccccc1N1CCCC1)c1cc2ccccc2o1	-30.1
Cc1cccc2cc(CN(Cc3ccccc3)C(=O)N(C)C)c(=O)[nH]c12	-7.8
COC(=O)Cn1cnc2c(C#N)c3n(c2c1=O)CCCCC3	-11.3
CCCn1c(SCC(=O)N2CCCCC2)nnc1-c1ccco1	-44.0
c1ccc(Cn2c(SCc3nc4ccccc4s3)nnc2-c2ccco2)cc1	127.2*
C/C(=N\O)c1ccc2c3ccccc3n(C)c2c1	77.2*
COc1ccccc1OCc1nnc(SCC(=O)c2cc(Cl)ccc2OC)o1	-8.8
O=C(OCc1nnc(-c2ccccc2)o1)C1CCN(S(=O)(=O)c2cccs2)CC1	-1.9
CCOC(=O)c1nn(-c2ccccc2)c(=O)c(C#N)c1C	3.4
COCc1cc(C)nc(NC2CCCCC2)c1C#N	101.2*
CCOc1ccccc1-n1c(SCC(N)=O)nnc1-c1ccc(O)cc1	115.7*
SMILES	GBA enhancer
CC1CCCC(C)N1CCNC(=O)C1CCN(S(=O)(=O)N2CCCCC2)CC1 (centres undefined)	19.0
Cc1cccc2cc(CN(Cc3nnnn3Cc3ccco3)C3CCCC3)c3nnnn3c12	1.8
Cc1ccc(NC(=O)CN(C)S(=O)(=O)c2cccc3nsnc23)cc1C	-47.1
COC(=O)CC1Sc2ccccc2NC1=O (centres undefined)	-22.0
Cc1cc(C)nc(Sc2nc(C)nc3c2oc2ccccc23)n1	136.1*
C=CCSC1=N/C(=C\c2ccsc2)C(=O)S1	401.6*
Cc1cccc(-n2ncc3c(N4CCN(c5nc(C)cc(C)n5)CC4)ncnc32)c1	-9.9
CCOC(=O)c1oc2c(C)c(O)ccc2c(=O)c1-c1nncn1-c1ccccc1	84.0*
O=C(CCS(=O)(=O)c1cccc2nonc12)N1CCCc2ccccc21	72.5*
COc1ccc(Cl)cc1C(=O)Nn1cnc2ccccc2c1=O	-14.8
Cc1cc(Cl)ccc1OC(C)C(=O)Nc1ccccc1N1CCOCC1 (centres undefined)	-28.1
CCCCC(CCC(=O)Nc1ccccc1C(=O)OCC)C(=O)O (centres undefined)	-18.2
Cc1nc(SCC(=O)Nc2ccc3c(c2)OCCO3)c2oc3ccccc3c2n1	149.1*
O=C(CCn1nnc2ccccc21)Nc1nnc(-c2ccccc2F)s1	3.7
COc1ccc(-c2nnc3ccc(SCC(=O)N4CCN(c5ccccc5)CC4)nn23)cc1OC	-9.5
COc1ccc2cc3cc(C(=O)NCCCN4CCOCC4)oc3nc2c1	10.8
COc1ccccc1NS(=O)(=O)c1cc(Cl)ccc1OC	-7.8
CCOC(=O)Cc1csc(NC(=O)CSc2ncnc3c2cnn3-c2ccccc2Cl)n1	28.6
O=C(c1cc(-c2ccco2)on1)N1CCN(C(c2ccccc2)c2ccccc2)CC1	-15.5
O=C(CN1C(=O)C2CC=CCC2C1=O)OCCN1C(=O)c2ccccc2C1=O (centres undefined)	-15.4
COCCNC(=O)C(C)OC(=O)c1nsc(Cl)c1Cl (centres undefined)	-18.1
CCN1CCN(CCCNC(=O)c2cc3cc4ccc(OC)cc4nc3o2)CC1	93.7*
CC(=O)N1CCc2cc(Br)cc(S(=O)(=O)NCCCN3CCCC(C)C3)c21 (centres undefined)	2.9
Cn1c(-c2ccccc2)cc2c3no[n+]([O-])c3ccc21	27.8
O=C(CN1CCOCC1)Nc1cccc(Cl)c1Cl	-22.4
SMILES	GBA enhancer
COc1ccc(C2C3=C(CCCC3=O)Nc3nc4ccccc4n32)cc1OC (centres undefined)	-19.8
COC(=O)c1cn(NC(=O)c2ccncc2)c(=O)c2ccccc12	74.5*
COc1ccc(Cl)cc1C(=O)CSc1nc(N)cc(N)n1	-8.7
Cc1ccc(S(=O)(=O)c2cc3c(=O)n4ccccc4nc3n(CC3CCCO3)c2=N)cc1 (centres undefined)	-3.7
COc1cccc(N2CCN(C(=O)CCn3c(=S)[nH]c4cc5c(cc4c3=O)OCO5)CC2)c1	14.3
O=C(c1c(F)cccc1F)N(Cc1ccccn1)C1CCCC1	1.7
COc1ccccc1NC(=O)N1CCCC1C(=O)NC12CC3CC(CC(C3)C1)C2 (centres undefined)	-29.0
COC(=O)Nc1nc2c(C)cccc2s1	-8.8
Cc1nnc(SCC(=O)NC(C)(C)C)n1CCc1ccccc1	-6.9
CCOC(=O)c1ccc(COC(=O)c2cc3ccccc3oc2=O)o1	1.9
C=CCNC(=O)CCCOc1cc(C)ccc1C	68.2*
COc1ccccc1OCCC(=O)OCC(=O)Nc1ncc(Cl)cc1Cl	3.8
COc1ccc(-c2csc(NCc3ccco3)n2)cc1	-32.3
CC(=O)N1CCc2cc(Br)cc(S(=O)(=O)NCCCN3CCC(C)CC3)c21	4.4
CCCN(CCC)CCCNC(=O)c1cc2cc3ccc(OC)cc3nc2o1	47.6
CCOC(=O)c1[nH]nc2c1C(=O)N(Cc1ccccc1)C2=O	39.9
O=C(Nc1cccnc1)C1CCCN(S(=O)(=O)c2cccc3nsnc23)C1 (centres undefined)	-10.8
CC(=O)C(Sc1nn(C)c(=S)s1)C(=O)Nc1ccccc1 (centres undefined)	-10.3
COc1cc2[nH]c(=S)n(NC(=O)CC(C)C)c(=O)c2cc1OC	-20.2
CCOc1cc(C(=O)CSc2nnc(CNc3ccc(Cl)cc3)o2)ccc1NC(=O)CC	-61.0
CCCCCn1c(=NC(C)=O)c(C#N)cc2c(=O)n3cccc(C)c3nc21	41.6
COc1ccccc1C(=O)Nn1cnc2ccccc2c1=O	-6.7
COc1ccc(-c2nn(C)c(=O)c3ccccc23)cc1CNC(=O)CN1CCOCC1	-11.8
Cc1ccccc1Cn1c(=N)n(CC(=O)c2ccco2)c2ccccc21	-20.8
Cc1onc(-c2c(F)cccc2Cl)c1C(=O)Nc1ccc(S(=O)(=O)Nc2ncccn2)cc1	-38.4
CN(c1ccccc1)C(c1ccc(F)cc1)c1nnnn1C1CCCC1 (centres undefined)	-23.5
Cc1cc(NC(=O)CSc2nc(-c3ccccc3)c(C#N)c(=O)[nH]2)no1	6.4
CCOc1ccccc1NC(=O)C1=C(C)NC(=O)NC1c1cccc(OC)c1OC (centres undefined)	-13.1
CC(C)CNC(=O)c1cccc(NC(=O)c2ccc(NC(=O)c3ccco3)cc2)c1	-35.6
CCOc1ccc(C(C)=O)cc1COc1ccc(-n2cnnn2)cc1	-7.2
